The record followed here is PubChem BioAssay AID1362 (SRMLSC, 2008).

Broadly, the inhibition is the change of the read-out against control, counted positive when it falls.

The nature of the assay: growth inhibition of WT strain, primary screen, mitochondrial fusion inhibitor project, WT and mutant strains, chemical genetic (AID 1362). Particulars: mitochondrial fusion phenotypic screen, at 10 µM.
The mark [1] stands for this setting: WT strain, growth inhibition, stronger effect = higher value.

Structures are written as SMILES. The campaign covered roughly 190,000 compounds. About 4,000 (2.1%) were called active. This is one part of a sample in which actives are shown more often than they occur. Cut-off read from the data, not from the text of the source: active = inhibition above about 58%; inactive = the rest, inconclusive results apart; tested in S. cerevisiae.

For the compound `CC(C)Cn1c(CN(Cc2ccccc2)Cc2ccccc2)nc2c1c(=O)n(C)c(=O)n2C`, the inhibition under setting [1] is 85.5% (active) and the inhibition (mutant strain inhibition) was 23.3%.
For the compound `O=Cc1cn(Cc2ccccc2)nc1-c1cccnc1`, the inhibition reads like this: under setting [1], -22.6% (inactive); (mutant strain inhibition) 3.85%.
The corresponding values for `CCOC(=O)N1CCN(Cc2nc3ccc([N+](=O)[O-])cc3c(=O)n2-c2cccc(OC)c2)CC1` are -16.2% (inactive) and 2.45%.
The corresponding values for `CCn1nccc1C(=O)Nc1ccc(S(=O)(=O)NC23CC4CC(CC(C4)C2)C3)cc1` are 64% (active) and -11.7%.
For the compound `CCc1ccc2c(c1)C(c1ccc([N+](=O)[O-])cc1)=NNC(c1ccccc1)=N2`, the inhibition by setting is: under setting [1], -6.57% (inactive); (mutant strain inhibition) 12%.
Consider `CCn1cc(C(=O)NCCCN2CCCCCC2)c(=O)c2cc(S(=O)(=O)N3CCc4ccccc4C3)ccc21`, for which the inhibition by setting is: under setting [1], 4.36% (inactive); (mutant strain inhibition) -2.13%.
The corresponding values for `COC(=O)C1=C(Nc2ccc(OC)cc2)C=C(C)C(C(=O)OC)C1c1ccc(C)cc1` (stereo unspecified) are 11.5% (inactive) and 5.72%.
Regarding `CCOc1cc(CNn2c(C)nnc2SCC(=O)NC(C)(C)C)ccc1OCC(=O)NC(C)(C)C`, the inhibition was -19.6% (inactive) under setting [1] and 0.2% (mutant strain inhibition).
Take `CN1CCN(CCNC(=O)Nc2ccc([N+](=O)[O-])cc2)CC1`: the inhibition reads like this: under setting [1], 22.2% (inactive); (mutant strain inhibition) 0.87%.
In the same order, the values of `Cc1cc([N+](=O)[O-])nn1CCCC(=O)Nc1cccnc1Cl` are -5.91% (inactive) and -23.5%.
Turning to `O=C(NC1CC1)c1ccc(-c2ccccc2)cc1`, the inhibition by setting is: under setting [1], -18.3% (inactive); (mutant strain inhibition) 8.3%.
As for `CC(Sc1nc2ccccc2c(=O)n1Cc1ccco1)C(=O)c1ccccc1` (stereo unspecified), the inhibition was 69.4% (active) under setting [1] and 31.3% (mutant strain inhibition).
`Cc1ccc2c(c1)C1CN(C)CCC1N2C(=S)Nc1ccc(OC(F)F)cc1` (stereo unspecified): the inhibition by setting is: under setting [1], 17.8% (inactive); (mutant strain inhibition) 8.65%.
Consider `Cc1[nH]n(-c2cccc(Cl)c2)c(=O)c1/C=N/n1c(C)nc2ccccc2c1=O`, for which the inhibition was -0.49% (inactive) under setting [1] and -9.97% (mutant strain inhibition).
In the same order, the values of `O=C(C1CC1)N1CCN=C1SCc1ccc(Cl)cc1` are 22.2% (inactive) and 20.3%.
The corresponding values for `Cc1nn(-c2ccccc2)c(Cl)c1C(=O)Nc1ccccc1` are 24.7% (inactive) and -5.62%.
The corresponding values for `CC12CCC(C(=O)N(c3cccc(Cl)c3)C1=O)C2(C)C` (stereo unspecified) are 15.3% (inactive) and 1.52%.
Consider `CN(CCC#N)c1ncnc2scc(-c3ccccc3)c12`, for which the inhibition under setting [1] was 23.5% (inactive) and the inhibition (mutant strain inhibition) was 28.2%.
For the compound `N/C(=N\OC(=O)CCCC(=O)O)c1ncc(C(F)(F)F)cc1Cl`, the inhibition is, setting by setting: under setting [1], 9.89% (inactive); (mutant strain inhibition) 9.98%.
With `O=C(/C(=N\O)n1cncn1)c1ccc(Br)cc1Br`, the inhibition by setting is: under setting [1], 86.5% (active); (mutant strain inhibition) -4.91%.
On to `COc1cccc(NC(=S)N(CCc2c(C)[nH]c3ccccc23)Cc2ccco2)c1`, for which the inhibition was 63.2% (active) under setting [1] and -12.2% (mutant strain inhibition).
With `CCOC(=O)C1(Cc2cccc(OC)c2)CCN(C(C)CC(C)(C)O)CC1` (stereo unspecified), the inhibition by setting is: under setting [1], -0.94% (inactive); (mutant strain inhibition) 20.1%.
The corresponding values for `Cc1cc(/C=N/NC(=O)c2cccnc2)c(C)n1CC(C)C` are -2.78% (inactive) and -1.44%.
As for `CCC(C)CN1CCC(CO)(Cc2ccccc2Cl)CC1` (stereo unspecified), the inhibition by setting is: under setting [1], 11.3% (inactive); (mutant strain inhibition) 4.97%.
As to `CC(C)c1ccc(N2CCN(C(=O)c3ccccc3NC(=O)/C=C(\C(=O)O)c3ccccc3)CC2)cc1`, the inhibition runs as follows: under setting [1], 71% (active); (mutant strain inhibition) 37.8%.
For the compound `CS(=O)(=O)n1nc(-c2ccco2)nc1N`, the inhibition under setting [1] was -0.21% (inactive) and the inhibition (mutant strain inhibition) is -16.1%.
For the compound `O=C(CCCN1C(=O)/C(=C/c2ccccc2)SC1=S)Nc1ccc(O)cc1`, the inhibition is, setting by setting: under setting [1], -11.2% (inactive); (mutant strain inhibition) 6.5%.
In the same order, the values of `Cc1cc(C)cc(NS(=O)(=O)c2ccc(Oc3ncc(C(F)(F)F)cc3Cl)cc2)c1` are 75.5% (active) and 23.7%.
With `OCCC#Cc1ccc(CN2CCN(Cc3ccsc3)C(CCO)C2)cc1` (stereo unspecified), the inhibition under setting [1] is 2.66% (inactive) and the inhibition (mutant strain inhibition) is -0.56%.
`Cc1occc1C(=O)N1CCCc2ccccc21`: the inhibition under setting [1] was -3.43% (inactive) and the inhibition (mutant strain inhibition) was -8.66%.
As to `N=C(N)SCc1cccc2ccccc12`, the inhibition is 41% (inactive) under setting [1] and 10.9% (mutant strain inhibition).
On to `Cc1ccc(NC(=O)CN2CCC(C(N)=O)CC2)cc1[N+](=O)[O-]`, for which the inhibition by setting is: under setting [1], -8.61% (inactive); (mutant strain inhibition) -3.52%.
In the same order, the values of `Cn1nnnc1NCc1ccc(Cl)c(Cl)c1` are -2% (inactive) and 14.5%.
As to `CC(Oc1ccc2ccccc2c1)C(=O)NNC(=S)NC(=O)c1ccco1` (stereo unspecified), the inhibition under setting [1] is 86.5% (active) and the inhibition (mutant strain inhibition) stood at 80.5%.
In the same order, the values of `CC(C)N(Cc1ccccc1)C(=O)COC(=O)c1cnccn1` are -8.68% (inactive) and -4.78%.
Consider `O=C(NCCc1c[nH]c2ccccc12)c1cc2ccccc2oc1=O`, for which the inhibition was 15.8% (inactive) under setting [1] and -4.03% (mutant strain inhibition).
In the case of `O=C(CCN1c2ccccc2Sc2ccccc21)Nc1ccccc1`, the inhibition runs as follows: under setting [1], 69.8% (active); (mutant strain inhibition) 43.4%.
`COc1ccc(Cl)cc1NC(=O)C(C)N1CCc2ccccc21` (stereo unspecified): the inhibition was 54% (inactive) under setting [1] and 18.4% (mutant strain inhibition).
Take `O=c1c2ccccc2c(-c2ccccc2)nn1Cc1ccccc1`: the inhibition reads like this: under setting [1], -8.61% (inactive); (mutant strain inhibition) -0.27%.
The corresponding values for `CC(C)(C)c1ccc(OC2=CS(=O)(=O)c3ccccc32)cc1` are 59% (active) and 35.3%.
In the same order, the values of `COc1cc(/C=C/C(=O)OCC(=O)NC(=O)NCc2ccccc2)ccc1OCC#N` are 6.54% (inactive) and 3.13%.
Take `Cc1nc2ccccc2c2oc(C(=O)NCC3CCCO3)cc12` (stereo unspecified): the inhibition is, setting by setting: under setting [1], 1.66% (inactive); (mutant strain inhibition) -8.79%.
As to `CCCCCN(C(=O)NC(=O)Nc1cccc(C)c1C)S(C)(=O)=O`, the inhibition under setting [1] was -2.53% (inactive) and the inhibition (mutant strain inhibition) amounted to 12%.
